AmpC inh no det – inhibitors of E. coli AmpC beta-lactamase without detergent; Potency, µM (highest dose often 28.7 µM), for inactives: top-dose activity change, negative = inhibition; AmpC nitrocefin hydrolysis, absorbance 480 nm, no detergent; AID 585; P00811; 71,000 tested, 1.8% active; note: % of control where 0% means no effect
Target sequence (P00811 whole entry, looked up): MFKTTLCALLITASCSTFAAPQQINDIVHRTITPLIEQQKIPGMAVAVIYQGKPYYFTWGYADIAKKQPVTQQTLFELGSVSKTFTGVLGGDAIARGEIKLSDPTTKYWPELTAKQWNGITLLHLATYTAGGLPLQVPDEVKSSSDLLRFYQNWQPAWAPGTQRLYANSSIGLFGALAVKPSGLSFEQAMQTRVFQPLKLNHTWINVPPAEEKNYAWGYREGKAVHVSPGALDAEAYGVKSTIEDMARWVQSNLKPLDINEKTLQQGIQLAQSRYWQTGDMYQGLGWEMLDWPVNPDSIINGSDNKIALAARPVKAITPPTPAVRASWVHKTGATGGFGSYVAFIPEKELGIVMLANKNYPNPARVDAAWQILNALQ
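Enzyme, pH 7.0 phosphate. Compound titrations were pre-incubated with AmpC for 15 min at room temperature before nitrocefin (stock 800 uM) addition; product formation was recorded at 480 nm every 20 s for 4 min.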
Prx2 Sm inh – Schistosoma mansoni Prx2 inhibition; S. mansoni Prx2 activity coupled to TGR/GSH (TGR is thioredoxin glutathione reductase), NADPH fluorescence loss, qHTS; 65,000 tested, 0.07% active; AID 448; Potency, µM
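Prx2 activity was followed as the loss of NADPH fluorescence (ex 365/em 450 nm), read every 30 sec for 8 min after H2O2 start. The enzyme mix (50 nM Prx2, 25 nM TGR, GSH, NADPH; pH 7.4 phosphate buffer) was incubated with compound for 15 min at room temperature first.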
Anthrax LT inh – anthrax lethal toxin internalization inhibition; 70,000 tested, 0.67% active; Potency, µM (titrated, usually from 40 µM), for inactives: at the highest dose activity change, negative = inhibition, actives largely listed as inhibitors; Cells, anthrax lethal toxin internalization, FRET ratio (460/530); note: % is set by controls: 0 for no effect and ±100 for the full control effect; nearly all actives have a fitted effect of over 50% in size
AmpC det inh – inhibitors of E. coli AmpC beta-lactamase with detergent. 71,000 tested, 0.09% active. Potency, µM (top dose mostly 28.7 µM), for the others: at the highest dose activity change, negative = inhibition. purified AmpC, nitrocefin hydrolysis with detergent. P00811. AID 584; active = well fitted curve in the direction sought with a large enough effect; inconclusive = small, poorly fitted or top-dose-only effect; note: % is set by controls: 0 for no effect and ±100 for the full control effect
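E. coli AmpC (5.3 nM) in 20 mM phosphate pH 7.0 with 0.01% Triton X-100, preincubated 15 min RT with compound; nitrocefin (2 uL of 800 uM stock) hydrolysis followed by 480 nm absorbance every 20 s over 4 min.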
An asterisk follows results filed as active; ? = inconclusive; nt = not tested or not shown; [ ] = another dose, or the depositor's remark. Hits are enriched below; roughly 2.6% of the tested compounds scored in any of these assays. Unless noted, calls come from the whole dose curve. Potency is the fitted concentration of half-maximal effect.

SMILES	AmpC inh no det	Prx2 Sm inh	Anthrax LT inh	AmpC det inh
CCOC(=O)c1cc(-c2ccccc2)n(CC(=O)O)c1C	-5%	>57	1%	-5%
COC(=O)Cc1ccc(NC(=O)c2ccc(Br)o2)cc1	-1%	>57	-8%	-2%
Cc1occc1C(=O)n1nnc2ccccc21	10µM*	>57	-21%	10µM*
COc1ccc(C(=O)Nc2cccc(C)c2)cc1S(=O)(=O)N1CCOCC1	60%	>57	15%	-2%
CC(C)c1cccc2c([Si](C)(C)C)c3c(nc12)-c1cccc(=O)n1C3	217%	>57	?	-8%
CC(C)[C@H](O)C1=CCCCC1=O	nt	nt	11%[0.32 µM]	nt
Fc1ccc(OCc2nc(-c3ccc(Br)o3)no2)c(F)c1	2.5µM*[single pt active]	>57	?	10%
CCN(CC)CCCCn1c(-c2ccccc2)nc2c(NCc3ccccc3)nc(C)nc21	68%	nt	-14%	21%
Clc1ccc([C@@H](c2ccccc2Cl)C(Cl)Cl)cc1	-23%	>57	?	-2%
Cc1sc2ncnc(Sc3nnnn3-c3ccccc3)c2c1C	7%	>57	-2%	-2%
CN(C)CCCN1C(=O)CSC1c1ccccc1 (stereo not given)	3.2µM*[single pt active]	>57	-12%	11%
O=C(NCCCN1CCCC1)c1ccc(CS(=O)(=O)c2ccc(Br)cc2)o1	4µM*[single pt active]	>57	-13%	13%
Cc1ccc(S(=O)(=O)Cc2ccc(C(=O)N3CCCCCC3)o2)cc1	49%	>57	-8%	15%
CCOC(=O)C1CCCN(c2c(Nc3cccc(C)c3)c(=O)c2=O)C1 (stereo not given)	4µM*[single pt active]	nt	1%	12%
COc1cccc(-c2ccc3ncnc(NCc4cccs4)c3c2)c1	6.3µM*	>57	13µM*	10µM*
CC(=O)Nc1nc(-c2ccc(Br)s2)cs1	13µM*	>57	-2%	13%
Cn1c(=O)oc2cc(S(=O)(=O)Nc3ccc4c(c3)OCCO4)ccc21	-5%	>57	2%	9%
CN1CCc2c(sc3c2C(=O)NC(c2cccc(OC(=O)c4cccs4)c2)N3)C1 (stereo not given)	3.2µM*[single pt active]	>57	?	12%
COc1cccc(-c2nccc(-n3ccnc3)n2)c1	10µM*	>57	?	13µM*
Cn1c(C(=O)N2CCN(c3ccccn3)CC2)cc2c(=O)n(C)c3ccccc3c21	4µM*[single pt active]	>57	14%	14%
CC(C)CC(NS(=O)(=O)c1ccc2c(c1)oc(=O)n2C)C(=O)NC1CCCc2ccccc21 (stereo not given)	4µM*[single pt active]	>57	-2%	12%
Cn1c(Cn2c(=O)sc3ccccc32)nnc1SCC(=O)N1CCc2ccccc21	4µM*[single pt active]	>57	-4%	12%
CC(C)(C)c1cc(C(=O)/C=C/c2ccc(C(=O)O)cc2)cc(C(C)(C)C)c1	nt	nt	13µM*	nt
Cc1cc(C)n2nc(SCC(=O)Nc3c(C)nn(-c4ccccc4)c3C)nc2n1	22%	>57	-7%	-4%
CC(C)CNC(=O)c1cccc(NC(=O)c2ccc(NC(=O)c3ccco3)cc2)c1	16µM*[single pt active]	>57	-4%	-1%
SMILES	AmpC inh no det	Prx2 Sm inh	Anthrax LT inh	AmpC det inh
Cc1ccc(NC(=O)C2CCCN2S(=O)(=O)c2ccc3c(c2)CCC(=O)N3)cc1Cl (stereo not given)	4µM*[single pt active]	>57	-10%	12%
CN(CC(=O)Nc1ccc(Cl)cc1)S(=O)(=O)c1cccc2cccnc12	-13%	>57	7.9µM*	9%
CCOC(=O)CN1C(=O)C(=O)c2cccc(C)c21	4µM*[single pt active]	>57	-10%	8%
CC(=O)OC1c2ccccc2C(=O)N1c1ccccc1C (stereo not given)	4µM*[single pt active]	>57	-9%	15%
Cc1ncsc1C(=O)Nc1nc2c(s1)CCCC2	-1%	>57	11%	-1%
c1ccc(CCCN2CCN(CCOC(c3ccccc3)c3ccccc3)CC2)cc1	70%	>57	25µM*	0%
CCOC(=O)c1c(C)n(C)c2ccc(OCC(O)Cn3nc(C)c(Br)c3C)cc12 (stereo not given)	110%	>57	10µM*	1%
Cc1nc2cnc(Oc3ccccc3)nc2n(Cc2cccs2)c1=O	87%	>57	-10%	0%
NCCSCCc1ccccc1	3%[5.75 µM]	>57	4%[8 µM]	-4%[5.75 µM]
CCCC(=O)Nc1ncnc2c1ncn2[C@@H]1O[C@H]2COP(=O)(O)O[C@@H]2[C@@H]1OC(=O)CCC	5%[12.8 µM]	>57	3%[3.58 µM]	-1%[12.8 µM]
CN(C)c1ccc(C(=O)Nc2nc3c(s2)CCCC3)cc1	4%	>57	13µM*	-2%
O=C(c1ccco1)N1CCN(C(=O)c2cc3c(s2)-c2ccccc2OC3)CC1	136%	>57	-19%	11%
Cc1c(NC(=O)NCCN2C(=O)C3C4C=CC(C4)C3C2=O)c(=O)n(-c2ccccc2)n1C (stereo not given)	4µM*[single pt active]	>57	3%	16%
CC1=C/C(=C\c2ccc3c(c2)OCO3)C(=O)S1	13µM*	>57	?	?
O=C(NCCC1=CCCCC1)C1CCN(S(=O)(=O)c2cccs2)CC1	9%	>57	9%	10%
CCOC(=O)/C(C(C)=O)=C1\OC(=O)c2ccccc21	13µM*	>57	-4%	7.9µM*
Cn1cc(C(=O)c2ccccc2)c2ccccc21	4µM*[single pt active]	>57	-23%	10%
Brc1ccc(Oc2ccc(Br)cc2Br)c(Br)c1	13µM*	nt	?	13%
O=C(Cn1cnc2sc(-c3ccccc3)cc2c1=O)NCc1ccco1	5µM*	>57	-26%	18%
NNC(=O)CS(=O)(=O)Nc1ncccn1	0%[5.75 µM]	>57	-11%[8 µM]	-3%[5.75 µM]
O=C(CSc1nnc(Cc2cc(=O)[nH]c(=O)[nH]2)n1-c1ccc(Cl)cc1)NC1CCCC1	4µM*[single pt active]	>57	4%	9%
CS(=O)(=O)N1CCC[C@@]2(CCN(Cc3nccs3)C2)C1	33%	>57	11%	-7%
COc1ccccc1OCC(=O)N(Cc1nc(-c2ccc(Cl)cc2)no1)C(C)C	160%	>57	?	7%
Cc1ccc(NC(=O)CC2Oc3ccc(C)cc3NC2=O)cc1 (stereo not given)	-15%	>57	-6%	10%
Cc1ccccc1N1C(=O)c2sc3nc4c(c(=O)n3c2C1=O)CCC4	-17%	nt	13µM*	11%
O=C1C2CC=CCC2C(=O)N1SC(Cl)(Cl)Cl (stereo not given)	?	nt	3.2µM*	-4%
O=c1cc(-c2ccccc2Cl)c2c([nH]1)CCC2	4µM*[single pt active]	>57	4%	13%
Cc1nnc(NC(=O)NC(C)N2C(=O)C3C4C=CC(C4)C3C2=O)s1 (stereo not given)	-12%	>57	-7%	-5%
